From PubChem BioAssay
MITF primary = blocks human microphthalmia-associated transcription factor. O75030. AlphaScreen MITF homodimerization, bead proximity signal. 650,000 compounds, 0.91% hits. inhibition, % at 2.6 µM. AID 1259374; in the data active = inhibition above about 50%;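 note: 0% = vehicle wells with protein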
GPR151 ag = human GPR151 activation; Q8TDV0; activation, % at 11.2 µM; PathHunter beta-arrestin GPR151 cells, luminescence; 650,000 compounds, 1% hits; in the data active = activation above about 4.9%;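 note: 0% = median of compound wells and 100% = cells with positive control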
Target sequence (Q8TDV0 whole entry, looked up): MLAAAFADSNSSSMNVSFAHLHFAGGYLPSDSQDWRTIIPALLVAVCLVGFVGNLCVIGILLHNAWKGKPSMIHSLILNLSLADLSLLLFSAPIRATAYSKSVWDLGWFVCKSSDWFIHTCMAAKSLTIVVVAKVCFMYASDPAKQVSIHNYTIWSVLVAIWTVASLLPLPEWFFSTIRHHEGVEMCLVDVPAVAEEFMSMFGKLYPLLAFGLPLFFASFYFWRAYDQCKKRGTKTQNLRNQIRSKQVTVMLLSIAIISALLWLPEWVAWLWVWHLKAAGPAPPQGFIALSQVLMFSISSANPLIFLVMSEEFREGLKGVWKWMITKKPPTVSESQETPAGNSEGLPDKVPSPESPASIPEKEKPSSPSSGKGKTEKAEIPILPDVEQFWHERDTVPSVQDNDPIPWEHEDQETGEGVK
FBW7 activator = activators of human E3 ligase FBW7. Q969H0. AlphaScreen FBW7–phospho-cyclin E peptide binding, activator screen. normalized activity (activation), % at 26.1 µM. 650,000 compounds, 0.13% hits; in the data active = normalized activity above about 1.9%;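 note: purified mutant Fbw7 with reduced substrate affinity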
TEAD-YAP inh = TEAD-YAP interaction inhibition | HEK-TIYL cells, TEAD-Gal4/YAP UAS-luciferase luminescence | 640,000 compounds, 1.4% hits | inhibition, % at 9.12 µM; in the data active = inhibition above about 32%;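 note: 0% = median of test compound wells and 100% = reference inhibitor wells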
* = called active by the depositor. In the library only some 3.4% were active in any assay of this set; here they are far more common.

SMILES	MITF primary	GPR151 ag	FBW7 activator	TEAD-YAP inh
C#CCOc1c(I)cc(/C=N/NC(=O)c2cccnc2)cc1OC	11.2	-0.7	0.1	-2.1
O=C1C[C@@H](c2ccccc2)Oc2cc(O)cc(O)c21	-13.2	-2.7	0.2	-20.7
O=C(CCc1nnc(CCc2c[nH]c3ccccc23)o1)N1CCN(CC2CC2)CC1	-7.2	0.1	-0.1	6.8
Nc1c(C(=O)N2CCCCC2)sc2nc(-c3cccs3)cc(C(F)(F)F)c12	-5.0	-0.5	4.1*	1.4
COc1ccc(-c2nc(C)c(-c3ccc(SCC(=O)N(C(C)C)C(C)C)nn3)s2)cc1	-7.1	1.4	0.0	-3.5
CCOC(=O)C1CCN(c2nc3ccc(CC)cc3s2)CC1	-5.0	-1.3	0.9	55.5*
O=C(O)CCCNC(=O)Cc1c[nH]c2ccccc12	-6.7	0.7	0.2	-5.3
OC(COc1ccc(Cl)cc1)CN1C2=NCCN2c2ccccc21 (stereo not drawn)	11.0	-0.7	0.5	40.0*
CCOC(=O)c1oc2ccccc2c1NC(=O)C1CCN(S(=O)(=O)c2ccc(C)cc2)CC1	16.4	-1.8	0.7	35.4*
Nc1cccc(-c2nc(NCCO)c3ncn(-c4ccsc4)c3n2)c1	10.5	-2.0	0.0	62.8*
Cc1sc2ncnc(NCC3COc4ccccc4O3)c2c1C (stereo not drawn)	5.1	-0.3	0.2	47.7*
COC(=O)c1ccc(C2C3=C(CC(C)(C)CC3=O)N(c3ccc(OC)cc3OC)C3=C2C(=O)CC(C)(C)C3)cc1	4.0	3.4	0.8	-1.9
CCOC(=O)c1c(NC(=O)c2ccccc2OCC)sc2c1CCC2	-16.2	0.1	0.1	0.4
CC(C)(C)CC(=O)NCC1Cc2cccc(-c3cncnc3)c2O1 (stereo not drawn)	11.7	2.9	0.0	-8.7
O=C(NCCO)c1cccc(-c2cnc3c(Nc4ccc(F)c(Cl)c4)nccn23)c1	9.8	-3.9	-0.3	73.8*
Clc1ccc(-n2ncc3c(NCCN4CCOCC4)ncnc32)cc1	-2.9	0.8	0.0	42.0*
CN1C(=O)C(=Cc2ccccc2OCC(=O)Nc2ccccc2)C(=O)N(C)C1=S	6.2	-2.5	0.8	-13.0
N#CC1=C(N)N(c2cccc([N+](=O)[O-])c2)C2=C(C(=O)CCC2)C1c1cccnc1 (stereo not drawn)	3.3	0.2	0.1	-0.8
Nc1nnc(SCC(=O)N2N=C(c3ccc4ccccc4c3)CC2c2ccccc2)s1 (stereo not drawn)	-0.1	-1.5	0.0	51.2*
CCOc1ccc(C(Nc2cc(C)ccn2)c2ccc3ccc(C)nc3c2O)cc1OCC (stereo not drawn)	14.6	-0.3	-0.1	16.9
COc1ccc(CN(C)Cc2nc(CCc3ccccc3)no2)c2cccnc12	5.8	-1.4	0.6	35.4*
CNC(=O)COC(=O)c1cc(-c2ccc3cc(OC)ccc3c2)nc2ccccc12	-3.0	-0.1	-0.1	-19.6
O=C(c1cccc(S(=O)(=O)N2CCCC2)c1)c1cccc(S(=O)(=O)N2CCCC2)c1	-7.8	1.6	-0.2	33.2*
COc1ccc(C(=O)Nn2c(SCc3ccc(Cl)cc3)nc3ccccc3c2=O)cc1	-2.4	0.2	0.1	30.3
Cc1cc(C)c2sc(N(CCN(C)C)C(=O)c3ccccc3[N+](=O)[O-])nc2c1	26.8	-1.5	0.5	-3.0
SMILES	MITF primary	GPR151 ag	FBW7 activator	TEAD-YAP inh
Cn1nnnc1Sc1ccc(C(N)=O)cc1[N+](=O)[O-]	5.4	1.6	-0.1	-4.3
Cc1nc2cc(C(=O)OCC(=O)Nc3ccc(C#N)cc3)ccc2n1-c1ccccc1	4.4	-1.0	-0.1	-0.8
CCCCNC(=O)c1c[nH]c2ccc(S(=O)(=O)N(C)c3ccc(Br)cc3)cc2c1=O	-5.9	-1.0	0.5	1.7
CS(=O)(=O)c1ncc(Cl)c(C(=O)Nc2ccccc2Cl)n1	-5.5	-0.2	0.0	-16.5
COc1ccc(-c2csc3ncnc(NCCO)c23)cc1	-2.0	2.0	1.4	37.9*
Cn1ccc(CC(=O)N2CCc3ccc(NC(=O)c4ccccc4Cl)cc3C2)c1	0.8	0.4	0.1	42.7*
COC(=O)c1ccccc1N(Cc1ccccc1)S(=O)(=O)c1ccc(OC)cc1	-0.9	-1.2	0.0	51.1*
COC(=O)c1nn(-c2ccc3c(c2)CCN3C(C)=O)cc1O	-2.5	-10.5	0.0	94.5*
COC(=O)c1cc(NC(=O)/C=C/C(=O)O)ccc1N1CCOCC1	1.8	-1.3	0.4	3.3
O=C(Nc1ccc(NC(=O)C2CC2)cn1)c1ccco1	3.8	-1.9	0.0	48.2*
O=c1c(O[C@@H]2O[C@H](CO)[C@@H](O)[C@H](O)[C@H]2O)c(-c2ccc(O)c(O)c2)oc2cc(O)cc(O)c12	61.1*	1.1	-0.3	-2.2
Cc1ccc(/C=N/NC(=O)c2ccccc2O)c(O)c1	8.6	-0.5	0.0	24.6
CCOC(=O)C1=C(C)N=c2s/c(=C\c3ccc(Cl)cc3Cl)c(=O)n2C1c1ccc(N(C)C)cc1 (stereo not drawn)	2.3	0.2	0.0	3.1
O=C1CCCN1CCCNc1nc2ncnc(Nc3ccc(N4CCOCC4)cc3)c2[nH]1	17.1	-2.3	-0.1	37.7*
O=C(NCc1ccccc1)c1ccc(-c2ccc(N3CCOCC3)nc2)s1	11.8	-0.2	0.2	11.1
COc1cc(NC(=O)c2cccc(N3CCN(c4ccccn4)CC3)n2)cc(OC)c1OC	-10.8	-1.7	-0.1	42.5*
c1ccc(OCCSc2nnc3sc4ccccc4n23)cc1	-9.2	-4.5	-0.1	71.2*
O=C(O)CCN1C(=O)/C(=C\c2ccccn2)SC1=S	8.1	1.4	0.0	25.8
Cc1cccc(NC(=O)CSc2nc3c(c(=O)n2C)SCC3)c1C	3.1	-0.7	0.0	37.1*
Cc1nc(N)n2c(SCC(N)=O)nnc2c1Cc1ccccc1	4.1	0.0	0.1	0.1
O=C(Nc1cc(=O)[nH]c(=O)[nH]1)c1cccc(Br)c1	13.0	-0.2	1.2	43.6*
CN(c1ccccc1)P1(=O)C=C(c2ccccc2)OC(c2ccccc2)=C1	4.1	1.1	0.0	7.0
COc1ccc(CCNC(=O)c2cnc(Nc3ccc(-n4ccnc4)cc3)s2)cc1	4.4	0.6	0.0	-1.7
CN(C)CCNc1nc2ccccc2n2c1nc1ccccc12	3.5	1.0	0.0	65.0*
CCC12C(=O)C(CC)(C(c3ccccc3)=C1c1ccccc1)C1C(=O)N(c3ccc(OC)cc3)C(=O)C12 (stereo not drawn)	-2.2	0.4	-0.1	3.6
SMILES	MITF primary	GPR151 ag	FBW7 activator	TEAD-YAP inh
COc1ccc(CCNc2cc(N3CCN(C(=O)c4ccc(Br)cc4)CC3)ccc2[N+](=O)[O-])cc1OC	-6.8	-1.1	0.0	-2.7
Cc1ccc(/C=C/C(=O)N2CCN(c3ccccc3)CC2)o1	17.4	0.6	0.6	10.3
COc1cc(CN2CCN(C(=O)c3ccccc3)CC2)cc(OC)c1O	24.1	0.0	-0.2	2.9
CC(=O)c1ccc(S(=O)(=O)N(C2=NCCCS2)c2ccc(F)cc2)cc1	-14.0	-0.4	0.0	-7.8
Oc1ccc(-c2cnc3c(Nc4ccc5[nH]ccc5c4)nccn23)cc1	7.6	-0.1	-0.1	68.7*
O=C(CCCNc1ccccc1)N/N=C/c1ccccc1O	-5.4	-1.0	0.3	5.8
